# Measurements taken from PubChem BioAssay AID687 (PCMD, 2007).
# Hit rate of the full screen: of about 33,000 compounds, about 95 (0.3%) were called active. The entries come from a sample that favours actives as a whole. A number with no mark means an inactive call.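 The calls were made as follows: active = inhibition above 40% in the primary screen; inactive = the rest.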
# Target: Coagulation factor XI (Homo sapiens) (UniProt P03951)
# Assay: human FXIa protease inhibitors, primary screen, biochemical, single compound per well (AID 687);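 also: 0% = enzyme without compound and 100% = blank wells lacking enzyme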
# Settings: purified human FXIa, fluorogenic AMC substrate cleavage; at 10 µM; stronger effect = higher value
# Sequence of Coagulation factor XI (Homo sapiens) (P03951 19-387 limits assumed): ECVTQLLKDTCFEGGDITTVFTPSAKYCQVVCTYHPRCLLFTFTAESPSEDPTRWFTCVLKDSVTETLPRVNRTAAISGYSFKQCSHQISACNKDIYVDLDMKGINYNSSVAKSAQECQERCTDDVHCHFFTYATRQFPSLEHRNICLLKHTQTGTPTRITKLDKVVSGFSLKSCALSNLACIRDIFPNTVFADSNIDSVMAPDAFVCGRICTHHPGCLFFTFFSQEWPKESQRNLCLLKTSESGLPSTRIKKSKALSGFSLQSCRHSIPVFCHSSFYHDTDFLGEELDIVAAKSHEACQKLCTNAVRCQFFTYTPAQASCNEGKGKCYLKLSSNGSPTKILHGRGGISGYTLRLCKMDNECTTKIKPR
# Sequence of Coagulation factor XI (Homo sapiens) (P03951 388-625 limits assumed): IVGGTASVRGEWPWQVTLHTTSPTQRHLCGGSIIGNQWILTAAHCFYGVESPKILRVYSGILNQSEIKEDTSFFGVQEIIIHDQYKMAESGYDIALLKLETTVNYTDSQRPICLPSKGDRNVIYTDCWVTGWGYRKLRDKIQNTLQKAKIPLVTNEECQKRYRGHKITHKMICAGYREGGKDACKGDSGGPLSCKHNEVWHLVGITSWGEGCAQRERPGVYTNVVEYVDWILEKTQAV
row,SMILES,inhibition
1,CCOC(=O)c1ccccc1NS(=O)(=O)c1ccc(OC)cc1,-1.8%
2,Cc1cccc(N2CCN(C(=O)c3cnn4c(C(F)F)cc(-c5ccccc5)nc34)CC2)c1C,3.2%
3,CSc1nc(C)cc(SC(C(C)=O)C(=O)Nc2ccccc2)n1 (centres undefined),0.47%
4,Cc1ccc(OCCCC(=O)Nc2ccc(N3CCOCC3)cc2)cc1,3.13%
5,CC1(C)Cc2c(sc3nc(SCC(=O)NCc4ccccc4)n(-c4ccccc4)c(=O)c23)CS1,1.32%
6,COc1ccccc1CNS(=O)(=O)c1ccc(C)cc1,-5.43%
7,O=C1C=C(NCCNc2c(F)c(F)c(CO)c(F)c2F)CCC1,-9.07%
8,C=CCn1c(N)cc(=O)nc1SCC(=O)Nc1cccc2ccccc12,9.45%
9,COc1ccc2oc(=O)c(C(=O)N3CCCc4ccccc43)cc2c1,2.52%
10,CCC(=O)NC(Nc1nc2ccc(C)cc2s1)(C(=O)OC)C(F)(F)F (centres undefined),0.39%
11,CC(NC(=O)Nc1ccccc1)c1ccccc1 (centres undefined),-3.02%
12,Cc1cccc(C)c1NC(=O)CCCSc1nnc(-c2ccco2)n1-c1ccccc1,-0.71%
13,C=C(C)CNC(=S)/N=c1\scc(C)n1CC,-6.03%
14,COC(=O)C(C(=O)Nc1cccc(C)n1)C1CCCCCC1 (centres undefined),-11.6%
15,Cc1ccsc1C(=O)OCC(=O)c1cc2ccccc2o1,3.48%
16,Cc1ccc(OCC(=O)N/N=C\c2ccco2)c(C)c1,8.22%
17,CCCNC(=O)NCc1ccc(N2CCCC2=O)cc1,-4.89%
18,O=C(CCN1C(=O)c2ccccc2C1=O)Nc1cccc(F)c1,21.9%
19,O=C(NCc1ccccc1)[C@@H]1CSC2c3ccccc3C(=O)N21 (some centres undefined),-6.84%
20,Cc1cc(=O)oc2ccc(OCC(=O)O)cc12,-9.94%
21,O=C(CCCn1c(SCC(=O)c2ccccc2)nc2ccccc2c1=O)NCC1CCCO1 (centres undefined),7.29%
22,O=C(Nc1ccc(S(=O)(=O)N2CCc3ccccc3C2)cc1)c1ccccc1,4.52%
23,COCCn1c(=S)[nH]c2cc(C(=O)NCCc3ccc(OC)c(OC)c3)ccc2c1=O,1.93%
24,CCc1ccc(CNC(=O)CCc2nc(-c3cccs3)no2)cc1,5.18%
25,Cc1ccc(-c2noc(CSc3nnc(-c4ccncc4)n3-c3ccc(F)cc3)n2)cc1,4.76%

row,SMILES,inhibition
1,CCOC(=O)c1cc2ccccc2nc1C,-0.46%
2,COC(=O)C1=C(C)Nc2ncnn2C1c1cccnc1 (centres undefined),-8.85%
3,COc1ccc(-c2cn(-c3ccc(C)cc3)c(=O)n2CC(=O)Nc2ccc(OC)c(OC)c2)cc1,-1.74%
4,COc1ccc(-n2nc(C(=O)NCC(=O)Nc3cccc(C)n3)c3ccccc3c2=O)cc1,-9.02%
5,Cc1cc(C)cc(OCc2nnc(SCC(=O)OC3CCCCC3)o2)c1,2.82%
6,COc1ccc(N2CCN(C(=O)CCc3nc(-c4ccc(C)cc4)no3)CC2)cc1,8.76%
7,CCc1cccc(C)c1N(C(=O)Cn1c(CO)nc2ccccc21)C(C)COC (centres undefined),20.8%
8,CC(C)(C)Oc1ncc(Br)c(OC(C)(C)C)n1,-4.12%
9,O=C(CN1CCCCCC1)N1c2ccccc2Sc2ccc(C(F)(F)F)cc21,2.04%
10,CCCC(O)(c1ccc(OC)cc1)C(CN(C)C)c1ccccc1 (centres undefined),-1.37%
11,CCOCc1nnc(NC(=O)CSc2ccc(C)cc2)s1,-2.27%
12,Nc1nc(SCc2ccccc2Cl)n[nH]1,-1.35%
13,CC(=O)Nc1cccc(Oc2cc(C#N)c(C#N)cc2N2CCOCC2)c1,2.12%
14,O=C(CCc1ccccc1)NCc1cccnc1,23.1%
15,COCCn1c(C)cc(C2=NNC(=Nc3ccc(F)cc3)SC2)c1C,-6.11%
16,Cc1ccc(C2(C(F)(F)F)N=C3Sc4cc(C)cc(C)c4N3C(=O)N2)cc1 (centres undefined),-3.09%
17,O=C(C(NS(=O)(=O)c1cccc2nsnc12)c1ccccc1)N1CCN(c2ccccc2)CC1 (centres undefined),4.95%
18,CC1(C)N=C(c2ccccn2)C(C)(C)N1O,-1.83%
19,CCn1c(CC(=O)Nc2ccc(C)cc2)nnc1SCC(=O)Nc1nc(C)cs1,0.06%
20,COc1ccc(-c2nnc(SCC(=O)c3ccc4c(c3)OCCO4)o2)cc1,-2.7%
21,Cc1cc(C)nc(N2C(=O)CC(Cc3ccccc3)C2=O)n1 (centres undefined),-0.09%
22,CCCC(=O)C1CCN(Cc2ccccc2)CC1,9.51%
23,COc1ccc(-c2cc(C)nc3nc(N)nn23)cc1,-7.55%
24,COC(=O)/C(=C\Nc1ccccc1)NC(=O)c1ccc(Cl)cc1Cl,7.22%
25,COc1ccc(C(=O)CSc2nccc(=O)[nH]2)cc1,4.89%

row,SMILES,inhibition
1,O=[N+]([O-])c1ccc(Oc2ccc(F)cc2Br)c2ccncc12,-2.08%
2,CC1=NN(C(C)C)C(=O)C1,28.4%
3,CC(C)C(=O)Nc1nnc(Sc2ccc(N(C)C)cc2)s1,-3.42%
4,O=C(CC1NCCNC1=O)Nc1ccc(Oc2ccccc2)cc1 (centres undefined),0%
5,CC1CCC2(CC1)NC(=O)N(CC(=O)c1cccn1C)C2=O (centres undefined),-10.7%
6,COC(=O)C1CCN(CC(N)=O)CC1,-11.2%
7,CCn1c(SCC(=O)Nc2ccc(OC)c(OC)c2)nnc1-c1c[nH]c2ccccc12,7.43%
8,Cc1nc(NNC(=O)c2ccccc2)cc(-c2ccccc2)n1,-2.36%
9,N#C/C(=C(\O)CCl)c1nnc2n1CCCCC2,-2.88%
10,CCN1CC=C2C(C#N)=C(N)C(C#N)(C#N)[C@H](c3ccoc3)[C@H]2C1,1.2%
11,O=C(O)c1cc2ccccc2c(=O)s1,3.97%
12,CC1CCC(N2CC(=O)N(Cc3ccc4c(c3)OCO4)C(c3ccc(F)cc3)C2=O)CC1 (centres undefined),1.08%
13,Cc1cc(=O)oc(C)c1C(=O)N1CCCCC1,32.7%
14,COc1ccc(Cl)cc1C(=O)Nc1ccc(N(C)C(C)=O)cc1,13.5%
15,CCOc1ccc(S(=O)(=O)N2CCCCCC2)c2ccccc12,-9.47%
16,CC1CCCCC1NC(=O)C1CCCN1S(=O)(=O)c1cccc2nsnc12 (centres undefined),7.4%
17,O=C(CNS(=O)(=O)c1ccc(Br)s1)N1CCN(C(=O)c2ccco2)CC1,-4.45%
18,Cn1c(N)c(C(=O)COC(=O)C23CC4CC(CC(C4)C2)C3)c(=O)n(C)c1=O,21.8%
19,C=CCN(C(=O)Cn1ncc2c1-c1cc(C)ccc1OC2)c1ccccc1,7.94%
20,CCC(CC)C(=O)N1CC(=O)Nc2ccc(Br)cc2C1c1ccccc1 (centres undefined),-3.26%
21,O=C(O)CCN=C1CCc2ccccc2N1,5.95%
22,O=C(c1ccco1)N1CCN(C(=O)C2CCCN(S(=O)(=O)c3cccc4nsnc34)C2)CC1 (centres undefined),-6.85%
23,CCOC(=O)c1c(N)sc(C(C)=O)c1C,5.4%
24,CCOC(=O)c1ccc(COC(=O)c2cc(=O)[nH]c3ccccc23)o1,0.06%
25,CC(C)(C)c1nc2ccccc2c(=O)n1N1C(=O)c2ccccc2C1=O,2.66%

row,SMILES,inhibition
1,CCc1ccc(CNC(=O)C2CC(=O)N(CCc3ccc(C)cc3)C2)cc1 (centres undefined),1.74%
2,COC(=O)CNS(=O)(=O)c1ccc(OC)cc1,0.19%
3,COc1cc(S(=O)(=O)N(Cc2cccs2)C2CC2)ccc1-n1cnnn1,6.31%
4,CN(C)CCNC(=O)C(C(=O)c1ccccc1)n1ccccc1=O (centres undefined),-0.81%
5,COc1ccccc1NC(=O)/C=C/C(N)=O,4.44%
6,COc1ccc(NC(=S)N2N=CCC2c2ccccc2)cc1 (centres undefined),0.63%
7,O=C(O)CSCc1ccc(C(=O)O)o1,0.52%
8,O=C(NCc1ccco1)C1(c2ccc(Cl)cc2)CCCC1,-4.42%
9,CCN(CC)C(=O)CSc1nnc(C2CCCCC2)o1,5.02%
10,Cc1cc(C)n(-c2nnc(C)n2NC(=O)c2cccc(Cl)c2)n1,-1.74%
11,CCOC(=O)C1=C(CSc2nccn2C)NC(=O)NC1c1ccc(OC)cc1 (centres undefined),-6.24%
12,CCOC(=O)CN(Cc1ccc(OC)c(OC)c1)S(=O)(=O)c1ccc(OC)cc1,6.28%
13,O=C(COc1ccc(Cl)cc1)NCCSc1ccccc1,6.47%
14,CC(=O)c1c(C)[nH]c(C(=O)NCc2ccc(C)cc2)c1C,4.49%
15,CC(=O)OC(C(=O)NCCc1ccccc1)c1cccnc1 (centres undefined),4.94%
16,COc1ccccc1NC(=O)C1CCCN(c2cc(C)nc3ncnn23)C1 (centres undefined),-7.53%
17,CCOc1cc(CN2CCN(C(=O)CC(C)C)CC2)ccc1OC,0.6%
18,C=CCC(NCc1ccco1)c1ccc(OC)cc1 (centres undefined),4.05%
19,CC(=O)Nc1ccc(NC(=O)CSCc2cnn(-c3ccccc3)c2-n2cccc2)cc1,6.64%
20,O=C(Cc1ccc(-n2c(=O)[nH]c3ccccc3c2=O)cc1)N1CCN(c2cccc(Cl)c2)CC1,3.03%
21,COc1cccc(OC)c1C(=O)Nc1ccc(N2CCCCC2)cc1,4.14%
22,N#Cc1c(N)nc2c3c(sc(=N)c2c1N)NC(=O)CC3c1ccccc1Cl (centres undefined),40.9% (active)
23,CC(C)C(c1nnnn1Cc1ccccc1)N1CCC(C(N)=O)CC1 (centres undefined),3.2%
24,CCCc1nc2oc3c(OCC)ncnc3c2c2c1COC(C)(C)C2,26%
